# Source: PubChem
# AmpC inh no detg = AmpC beta-lactamase inhibition without detergent. hit rate 0.52% among 330,000. AmpC nitrocefin hydrolysis, absorbance 480 nm, 0.0001% Triton. P00811. Potency, µM (top dose mostly 57.1 µM), actives largely listed as inhibitors; note: nearly all actives have a fitted effect of over 20% in size
# Target sequence (P00811 whole entry, looked up): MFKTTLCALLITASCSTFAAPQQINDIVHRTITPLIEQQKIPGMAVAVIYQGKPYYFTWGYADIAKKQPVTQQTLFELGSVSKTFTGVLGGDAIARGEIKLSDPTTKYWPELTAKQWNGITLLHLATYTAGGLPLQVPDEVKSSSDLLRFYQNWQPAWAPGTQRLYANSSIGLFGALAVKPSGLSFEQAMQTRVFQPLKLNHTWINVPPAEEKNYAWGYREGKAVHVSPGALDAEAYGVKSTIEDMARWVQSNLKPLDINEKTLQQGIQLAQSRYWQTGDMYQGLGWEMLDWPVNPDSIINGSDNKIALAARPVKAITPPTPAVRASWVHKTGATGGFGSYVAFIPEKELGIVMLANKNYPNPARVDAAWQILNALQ
#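 20 mM phosphate pH 7.0 + 0.01% (detergent screen) or 0.0001% Triton X-100; 5.3 nM AmpC reagent; cpd preinc 15 min RT; nitrocefin (800 uM stock) to start; A480 q20 s × 4 min; Activity was normalised to no-enzyme and no-compound control wells.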
# Sm TGR inh = inhibitors of Schistosoma mansoni thioredoxin glutathione reductase; Q962Y6; AID 485364; purified TGR, DTNB reduction, TNB absorbance 405 nm; Potency, µM (titrated, usually from 114 µM), hits mostly inhibitors; hit rate 3% among 360,000; note: nearly all actives have a fitted effect of over 60% in size
#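 TGR 20 nM + NADPH 100 uM (dispensed conc.), cpd preinc 15 min RT; start with NADPH (500 uM addition) then DTNB (15 mM addition). Kinetic TNB absorbance, 405 nm filter. Four-parameter Hill fit across titration.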
# FBPA Giardia inh = blocks Giardia fructose-bisphosphate aldolase activity | A8B2U2 | purified Giardia FBPA | AID 2451 | hit rate 0.71% among 290,000 | Potency, µM (doses to about 59.6 µM), usual class: inhibitors; note: nearly all actives have a fitted effect of over 55% in size
# Target sequence (A8B2U2 whole entry, looked up): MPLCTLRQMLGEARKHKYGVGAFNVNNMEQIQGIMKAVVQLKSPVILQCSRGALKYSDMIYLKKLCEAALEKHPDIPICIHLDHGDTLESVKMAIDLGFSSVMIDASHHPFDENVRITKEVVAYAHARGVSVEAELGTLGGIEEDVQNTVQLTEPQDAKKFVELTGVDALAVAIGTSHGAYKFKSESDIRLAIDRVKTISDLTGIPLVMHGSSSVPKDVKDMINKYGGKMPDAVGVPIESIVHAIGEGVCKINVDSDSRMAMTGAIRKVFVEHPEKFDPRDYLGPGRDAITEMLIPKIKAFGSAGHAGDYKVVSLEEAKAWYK
#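 40 nM FBPA preincubated 10 min at RT with compound (up to 57.5 uM final), then substrate plus GAPDH/TPI/NAD/arsenate coupling and diaphorase/resazurin added. Fluorescence read after 20 min at RT, 525/598 nm.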
# RE007 growth inh = less growth of the S. pombe RE007 Vpr strain. S. pombe RE007 Vpr strain, BacTiter-Glo ATP luminescence, 24 h. Potency, µM (doses to about 92.2 µM), most hits filed as inhibitors. hit rate 0.21% among 360,000; active = well fitted falling curve with a large enough effect; inconclusive = small, poorly fitted or top-dose-only effect; inactive = no such curve, though single readings can be large or run the other way; note: nearly all actives have a fitted effect of over 50% in size
#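 Fission yeast strain RE007, carrying one chromosomally integrated HIV-1 vpr copy, was seeded at OD 0.01 in PMG+AL medium with 23 nL pinned compound. After 24 h at 30 °C and 99% humidity, viability was read by BacTiter-Glo luminescence.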
# AmpC detergent = blocks E. coli AmpC beta-lactamase in detergent assay | P00811 | AmpC hydrolysis of nitrocefin, absorbance 480 nm, 0.01% Triton | Potency, µM (series often up to 114 µM), actives largely listed as inhibitors | hit rate 0.041% among 370,000 | AID 485294; note: nearly all actives have a fitted effect of over 25% in size
#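 20 mM phosphate pH 7.0 + 0.01% (detergent screen) or 0.0001% Triton X-100; 5.3 nM AmpC reagent; cpd preinc 15 min RT; nitrocefin (800 uM stock) to start; A480 q20 s × 4 min; Activity was normalised to no-enzyme and no-compound control wells.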
# A number is an active result; . = inactive; ? = inconclusive; / = no result shown; [ ] = remark or other dose. A selection: hits, their analogues and other compounds. The true share with any hit is near 3.4%. Unless noted, calls come from the whole dose curve; as a rule, active = well fitted curve in the direction sought with a large enough effect; inconclusive = small, poorly fitted or top-dose-only effect, or another doubt; inactive = no such curve, though single readings can be large; an effect the other way counts as inactive or inconclusive.
SMILES,AmpC inh no detg,Sm TGR inh,FBPA Giardia inh,RE007 growth inh,AmpC detergent
COc1nccnc1NS(=O)(=O)c1ccc(NC(=S)NC(=O)c2cccnc2)cc1,.,20µM,?,.,.
Cc1nc(NC(=O)C(Cl)Cl)sc1C(=O)N(C)C,.,.,.,.,.
CCCCNC(=O)C1C(c2ccc(OC)cc2)=Nc2ccccc2N1C(=O)c1ccc2ncccc2c1 (centres undefined),/,/,/,.,/
O=C(CNC(=O)c1ccc(Br)o1)Nc1ncccc1O,.,44.7µM,/,.,?
CC(C)Cn1c(N)c(C(=O)CCl)c(=O)n(C)c1=O,.,20µM,.,.,.
CC(=O)c1ccc(N/N=C2/CCCNC2=O)cc1,.,.,.,.,.
CC1(c2nnc(-c3ccccc3)o2)CC(c2cccc(Cl)c2)=NO1 (centres undefined),.,.,.,.,.
C=CCSc1nc(O)c(C2OC(=O)c3c2ccc(OC)c3OC)c(=O)n1-c1ccccc1 (centres undefined),.,3.98µM,.,.,.
CCCCn1nc2cc(C(=O)NCc3ccc4c(c3)OCO4)ccc2c1OCC,0.32µM,.,.,.,.
CCn1c(C)nc2cc(-c3nc4n(n3)Cc3ccccc3-4)ccc21,.,.,.,5.6µM,.
CC1(C)CC(=O)C(CC2C(=O)CC(C)(C)CC2=O)C(=O)C1,.,2µM,.,.,.
Cc1ccc(C)c(S(=O)(=O)Nc2ccccc2C(=O)Nc2ccc(S(=O)(=O)Nc3ncccn3)cc2)c1,16µM,.,.,.,.
CC(C)(C)CC(=O)Nc1ccc(-c2cn3cccnc3n2)cc1,.,.,.,.,.
COc1ccc(Nc2cnn(-c3nc4ccccc4s3)c(=O)c2Cl)cc1,.,1.3µM,.,?,.
CCOc1ccccc1NC(=O)C(C)Sc1nc(-c2ccccc2)c(C#N)c(=O)[nH]1 (centres undefined),/,.,/,/,.
N=c1c(S(=O)(=O)c2ccccc2)cc2c(=O)n3ccccc3nc2n1CCCN1CCOCC1,.,15.8µM,.,.,?
COc1cccc(CN(C)C(=O)[C@@H](NC(=O)c2ccc(C)cc2)C(C)C)c1,.,.,.,.,.
Cc1ncc(C[n+]2csc(CCO)c2C)c(N)n1,.,?,?,.[18.4 µM],?
COC(=O)c1sc(NC(=S)NC(=O)c2ccccc2)nc1C,.,.,.,?,.
Cc1ccccc1C1CCCN(Cc2nc(C3CC3)no2)C1 (centres undefined),.,?,.,.,.
CCc1cc2c(=O)n(Cc3ccco3)c(SCC(=O)NCC3CCCO3)nc2s1 (centres undefined),.,.,.,.,.
COC(=O)C1=COC(C)C2CN3CCC4(C(=O)Nc5ccccc54)C3CC12 (centres undefined),.,.,.,.,.
O=C(NCc1ccccn1)c1ccc(Cn2cc(Br)cn2)o1,?,?,.,.,.
CCCCn1c(=O)[nH]c2nc3cc(N)ccc3nc2c1=O,.,.,0.14µM,.,.
O=C(NC1CCCCC1)c1ccc(Cn2cc(Br)cn2)o1,.,45µM,.,.,.
SMILES,AmpC inh no detg,Sm TGR inh,FBPA Giardia inh,RE007 growth inh,AmpC detergent
CCOc1cnn(-c2cc(Oc3ccc(C)cc3)ncn2)c(=O)c1Cl,.,.,.,?,.
CCc1nc2ccc(C(=O)Nc3cccc(OCC(=O)N(C)C)c3)cn2c1N(C)Cc1ccc(N(C)C)cc1,/,/,/,.,/
CCOc1cc(/C=C2\COc3ccccc3C2=O)cc(Br)c1OCC(=O)N(C)C,.,11µM,.,.,.
COc1ccc(NC(=O)CSc2nc3ccccc3c(=O)n2CCC(=O)N2CCCCC2)cc1,.,.,.,.,.
O=C(Nc1cccc(C(F)(F)F)c1)c1ccc(Cn2cc(Br)cn2)o1,.,.,.,.,?
CN(CCO)c1cc(N2CCCCC2)c2nonc2c1[N+](=O)[O-],.,18µM,.,.,.
CC(C)(C)c1cc(CN2CCC(O)CC2)cc(C(C)(C)C)c1O,.,7.9µM,.,.,.
CC(C)C(=O)Nc1ccc2c(c1)nc(CCN1CCN(c3ccccc3)CC1)n2C,.,.,.,.,.
Cc1cccc(NS(=O)(=O)c2nnc(NC(=O)c3ccccc3F)s2)c1,.,.,.,.,.
CCNC(=S)Nc1cccc(S(=O)(=O)Nc2ccccc2OC)c1,.,1.8µM,.,.,.
O=C(NC(=S)Nc1ccc(S(=O)(=O)Nc2nccs2)cc1)c1ccc(F)cc1,.,28µM,.,.,?
CC(C)(C)[C@H]1COC(=O)[C@@H](NC(=O)OCC2c3ccccc3-c3ccccc32)C/C=C\C[C@@H](CC(=O)N[C@@H](CO)Cc2ccccc2)C(=O)N1,.,/,/,.,/
NS(=O)(=O)c1ccc(NC(=S)Nc2ccc(F)c(F)c2)cc1,.,25µM,?,.,.
COc1ccc(OC)c(C2=NOC(C(=O)NCc3ccco3)C2)c1 (centres undefined),.,35.5µM,.,.,?
N#CC1=C(SCc2ccccc2)NC(=O)CC1c1ccco1 (centres undefined),.,35µM,.,.,?
COc1ccc(S(=O)(=O)N2CCCN(C)CC2)cc1,.,40µM,.,.,.
CCCCN1CC(=O)N2[C@H]3c4cc(C)ccc4OC[C@@H]3[C@H](c3ccccc3)[C@]2(C)C1=O,.,/,/,.,/
CC(C)CCNC(=O)C(=O)Nc1cc2c3c(c1)CC(=O)N3CCC2,.,.,.,.,.
COc1nccnc1NS(=O)(=O)c1ccc(NC(=S)NC(=O)c2cccc(F)c2)cc1,.,45µM,.,.,.
COc1ccc(C(=O)Nc2nnc(C)s2)cc1,/,.,/,/,.
O=C(NC(=S)Nc1ccc(N2CCCCC2)cc1)c1cccs1,.,40µM,.,?,.
O=C(CCS(=O)(=O)Cc1ccccc1)N1CCc2ccccc2C1,.,28µM,.,.,.
CNc1ccccc1C(C)(C)c1cc(-c2ccco2)n[nH]1,.,?,?,.,.
COC(=O)c1ccccc1NC(=O)c1nn(C)c2c1COc1ccccc1-2,/,7.1µM,/,/,.
COc1ccc(CN2C(=O)NC(=O)/C(=C/c3ccc([N+](=O)[O-])s3)C2=O)cc1,?,1.1µM,.,?,.
SMILES,AmpC inh no detg,Sm TGR inh,FBPA Giardia inh,RE007 growth inh,AmpC detergent
CC1CCC(C(=O)NC(C(=O)NCc2cccnc2)C(C)C)CC1 (centres undefined),.,.,.,.,.
COc1cc(CCCN2C(=O)C(=O)NC[C@@H]2CCCCN)cc(OC)c1OC,.,.,.,.,.
O=C(CSc1nc2ccccc2s1)c1ccc(O)cc1O,7.1µM,.,.,.,.
Cc1ccc(-n2c(SCC(=O)NCc3ccco3)nc3nc4c(cc3c2=O)COC(C)(C)C4)cc1,.,22µM,.,.,.
COc1cccc(C(=O)NCCS(=O)(=O)NCc2ccc3c(c2)OCO3)c1,35µM,.,/,.,?
COC(=O)c1ccc(C2/C(=C(/O)c3ccc(Cl)cc3)C(=O)C(=O)N2C2CCS(=O)(=O)C2)cc1 (centres undefined),.,.,.,.,.
COc1cc(OC)cc(C(=O)NC(=S)Nc2ccc(N3CCCC3)cc2)c1,.,89µM,.,.,?
COc1ccc(NC(=O)Nc2ccc3c(c2)C(=O)N([C@H](C)CO)C[C@@H](C)[C@@H](CN(C)C(=O)C2CCCCC2)OCCCC[C@H](C)O3)cc1,/,/,/,.,/
CSc1ccc(C(=S)N2CCN(C)CC2)cc1,.,.,.,.,.
N=c1c(S(=O)(=O)c2ccc(Cl)cc2)cc2c(=O)n3ccccc3nc2n1CCN1CCOCC1,.,44.7µM,.,.,?
